The list is not random: actives were taken first. Their share in the collection is about 1.6%.
EphB4 ephrin blk – antagonists of human EphB4-ephrin-B2 interaction | EphB4 LBD / TNYL-RAW-Alexa532 peptide, fluorescence polarization | 0.15% of 97,000 active | AID 720 | P54760 | inhibition, % at 7 µM;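 active means inhibition above the screen-wide mean inhibition plus 3 SD, cut at about 15% in these data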;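 further: 0% = DMSO wells and 100% = excess unlabeled TNYL-RAW peptide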
LYP inh 2 – blocks human PTPN22 phosphatase activity | Q9Y2R2 | 0.21% of 96,000 active | recombinant LYP catalytic domain, DiFMUP fluorescence | inhibition, % at 2 µM;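 active means inhibition at 2 µM at or above a set limit, the screen mean plus 3 SD, cut at about 24% in these data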;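 further: 0% = DMSO with enzyme and 100% = enzyme fully blocked by orthovanadate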
PLAP act – human PLAP activation; P05187; purified PLAP enzyme, luminescent substrate read-out; active compounds read high; activation fold at 20 µM; 1.2% of 96,000 active; in the data active means activation fold above about 2
PTPN22 act – increases human PTPN22 phosphatase activity. Q9Y2R2. recombinant LYP, DiFMUP fluorescence; 0 = plate median, 100 = signal doubled. activation, % at 2 µM. 0.11% of 96,000 active. AID 697;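 active means activation at 2 µM above a set limit, the mean plus 5 SD, cut at about 37% in these data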
sEH act – activators of human soluble epoxide hydrolase | activation, % at 2 µM | AID 717 | 0.04% of 91,000 active | P34913 | purified human sEH enzymatic activity, activator screen; in the data active means activation above about 37%
sEH inh – blocks human soluble epoxide hydrolase activity; P34913; recombinant human sEH enzymatic activity assay; inhibition, % at 2 µM; 0.34% of 91,000 active; in the data active means inhibition above about 80%
Numbers without * were called inactive; x = no result shown; [ ] = remark or other dose.

SMILES	EphB4 ephrin blk	LYP inh 2	PLAP act	PTPN22 act	sEH act	sEH inh
COc1ccccc1NC(=S)NNC(=O)c1ccc(O)cc1	4	-5	2.4*	6	17	-14
COc1ccccc1NC(=S)NNC(=O)c1nn(C)c(C)c1Cl	0	-5	2.1*	6	0	2
COc1ccc(CN(C(=O)CSc2nnc(-c3c[nH]c4ccccc34)o2)c2ccc(F)cc2)cc1OC	0	-8	x	7	10	-7
C=CCn1c(Cc2csc(N)n2)nnc1SCC(=O)OCC	6	-2	0.9	3	9	-6
CCN(CC(=O)Nc1cccc(Br)c1)Cc1nc2ccccc2c(=O)[nH]1	1	4	0.9	-2	6	-8
CCOC(=O)c1oc2cc(O)ccc2c(=O)c1-c1csc(C)n1	2	-1	0.9	-1	6	-9
Clc1ccc(-c2csc(NNC3=NCCCCC3)n2)cc1	-6	-7	1.4	4	x	x
COC(=O)c1c(C)[nH]c(C(=O)C(C)Sc2nnc(-c3cc(OC)c(OC)c(OC)c3)o2)c1C (stereo unspecified)	-4	5	1.4	-6	13	-13
COc1ccc(C(CC(=O)O)NS(=O)(=O)c2ccc(C)cc2)cc1OC (stereo unspecified)	6	4	1	-6	-9	6
O=C(NCc1ccccc1)N(Cc1nc2ccccc2c(=O)[nH]1)C1CCCC1	4	-8	1.3	5	0	-1
CCCCCCOC(=O)C(C#N)c1nc2ccccc2nc1N1CCN(C)CC1 (stereo unspecified)	17*	7	1.4	-7	4	-6
Cc1ccc(OCc2nc(-c3ccccn3)no2)cc1	-2	-19	0.9	20	5	-10
CCC(C(=O)OCC(=O)Nc1c(C)n(C)n(-c2ccccc2)c1=O)c1ccccc1 (stereo unspecified)	0	-11	1	6	-6	7
COc1cc(C2NC(=O)NC(C)=C2C(=O)OC(C)C)ccc1OC(=O)c1ccco1 (stereo unspecified)	-3	-16	x	16	1	-1
CCN(CC(=O)NC(c1ccccc1)c1ccccc1)Cc1nc2ccccc2c(=O)[nH]1	4	-2	x	2	-5	8
O=c1c2ccccc2nc(CSc2ncnc3nc[nH]c23)n1-c1cccc(C(F)(F)F)c1	3	-2	2.1*	3	8	-11
O=C(NCCC1=CCCCC1)NC12CC3CC(CC(C3)C1)C2	-58	-2	x	1	-97	97*
CC1=C(C#N)C2C(/C1=N/O)C2(C)C (stereo unspecified)	-8	1	1	-2	7	-7
Cn1c(=O)c(NCCc2ccccc2)c2c3c(cccc31)C(=O)c1ccccc1-2	119*[fluorescence artefact?]	-1	0.9	0	-1	4
CCCNC(=O)CN(CCc1ccccc1)S(C)(=O)=O	1	-8	0.9	5	-3	5
O=C(CN(Cc1cccs1)C(=O)CSc1nnc(COc2ccccc2)o1)NC1CCCC1	20*	3	1	-4	6	-7
Cc1nnc(N(Cc2ccco2)C(=O)c2cccc(C#N)c2)s1	-1	-19	0.9	16	-2	3
O=C(Nc1nc2ccccc2n1CCN1CCCC1)c1ccc(Cl)cc1	x	x	1.3	x	x	x
c1ccc(-c2csc(NNC3=NCCCCC3)n2)cc1	-1	11	2.1*	-12	8	-7
CCN1C(=O)c2cccc3c(NC(=O)c4ccc(OC)c(OC)c4)ccc1c23	1	1	1.4	-1	-5	6
SMILES	EphB4 ephrin blk	LYP inh 2	PLAP act	PTPN22 act	sEH act	sEH inh
Cc1ccc2nc(SCC(=O)NC(=O)NCc3ccco3)[nH]c2c1	x	x	2*	x	x	x
Cc1cccc(NC(=O)c2ccc(S(=O)(=O)N(C)C)cc2)n1	18*	7	1	-7	-3	7
C=CCn1c(SCCC(=O)O)nc2c1c(=O)n(C)c(=O)n2C	-2	-6	1	4	-8	8
CCCCCCCCCOC(=O)C(CC(=O)O)N1CCOCC1 (stereo unspecified)	0	8	2*	-10	10	-8
CCCCCN(C(=O)CN(C)Cc1ccc(OC)cc1OC)c1c(N)n(CCCC)c(=O)[nH]c1=O	10	4	2.4*	-5	-5	4
N#CC1=C(N)Oc2n[nH]c(-c3ccc(F)cc3)c2C1c1cccnc1 (stereo unspecified)	-4	0	2*	-2	-2	4
CC1CCCC(NC(=O)Nc2cccs2)C1C (stereo unspecified)	-1	-26	0.9	27	-81	80*
COc1ccc(C(=O)N/N=C2/SCC(=O)N2Cc2ccc3c(c2)OCO3)cc1OC	16*	2	1	4	15	-11
